# Source: the supplement of paper PMC3334620
# In all, about 33,000 sequences were measured (“E-score (-0.5 to 0.5)”: median about -0.036, highest 2% from about 0.37 on). The sample as a whole holds a higher share of the highest values than the screen did.
# Target: T1, Yer064c (UniProt P40041)
# T1 sequence: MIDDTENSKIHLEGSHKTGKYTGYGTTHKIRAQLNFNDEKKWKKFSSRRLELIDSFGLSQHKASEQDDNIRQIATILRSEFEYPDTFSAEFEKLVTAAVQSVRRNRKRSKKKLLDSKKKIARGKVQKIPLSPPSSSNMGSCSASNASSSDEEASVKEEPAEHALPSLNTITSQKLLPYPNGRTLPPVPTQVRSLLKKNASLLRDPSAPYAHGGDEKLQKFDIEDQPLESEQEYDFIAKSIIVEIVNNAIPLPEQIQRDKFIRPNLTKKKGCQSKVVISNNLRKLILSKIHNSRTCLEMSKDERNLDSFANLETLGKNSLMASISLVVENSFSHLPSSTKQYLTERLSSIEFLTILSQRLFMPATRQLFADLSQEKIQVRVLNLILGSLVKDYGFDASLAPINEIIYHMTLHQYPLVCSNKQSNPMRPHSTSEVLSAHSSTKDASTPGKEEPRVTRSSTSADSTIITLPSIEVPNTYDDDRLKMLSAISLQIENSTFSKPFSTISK
# Assay: PBM E-score (8-mer binding enrichment) (E-score (-0.5 to 0.5)); higher = stronger / more preferred TF binding
# Settings: protein concentration: 200 nM; construct: GST-full length
# Procedure: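 Universal 'all 10-mer' protein binding microarrays (Agilent AMADID 015681) probed with GST-tagged S. cerevisiae TFs (full-length or DBD) made by in vitro transcription/translation (PURExpress), about 100-200 nM. Bound TF was detected with fluorescent anti-GST. Each ungapped 8-mer (which stands for itself and its reverse complement) is scored by the PBM enrichment score (E-score), a modified Wilcoxon-Mann-Whitney statistic from -0.5 to +0.5, computed with the Universal PBM Analysis Suite. Scale: above 0.35 generally sequence-specific binding.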
row,Sequence,PBM E-score
1,GTTTATTA,0.148
2,CAGACTGA,0.134
3,ATTCATCC,0.119
4,AGTCTTTA,0.341
5,TATCACCA,-0.0277
6,ACCCATCT,0.182
7,AGCATGAT,0.26
8,GTAACTTA,0.166
9,ACCTGGCA,-0.145
10,CCTTCGGC,-0.197
11,AATAGTCC,0.241
12,GGGAGACC,-0.259
13,GTACTAAC,0.128
14,GAATAGTA,-0.0424
15,AGGATTCC,0.0611
16,AGTGAGTG,0.0771
17,GGACCTAC,-0.132
18,ACGAGTAG,0.039
19,CTTGACCA,0.0717
20,CAGAGTCC,0.212
21,GATCATCA,0.142
22,CAATCATA,0.371
23,CACCGTTA,0.0864
24,CTGCACCC,-0.223
25,ATATCCAC,-0.0172

row,Sequence,PBM E-score
1,AAGTTTCT,0.0369
2,AGCCGAGA,0.0772
3,AACTCCGC,-0.0186
4,GATTCACA,0.375
5,ATGTACTG,0.0673
6,CCTTTACC,-0.149
7,ACATAGTC,0.386
8,CGACTCCC,0.404
9,CTAGTCGA,0.214
10,CAATTCCA,-0.297
11,GAGTACTC,0.381
12,CGTCATAG,-0.0141
13,AGAGTCTA,0.158
14,CGATAGTA,0.032
15,CGGCGATA,0.143
16,AACTGACT,0.404
17,GGTCGTAA,-0.0401
18,CGGATTCA,0.194
19,CTTGAGTA,0.233
20,CGGCTGCA,-0.189
21,CGGAGTTA,-0.0037
22,GTTCAGAA,0.00278
23,CGGACTTA,0.203
24,CGCGTAAC,-0.139
25,AGACTCGC,0.336

row,Sequence,PBM E-score
1,GCGCAGGA,-0.0398
2,AGGCACAT,-0.117
3,AATCACGG,0.322
4,GTCATGAC,0.432
5,CGCGAGTA,0.0526
6,CCACTCAG,0.0632
7,GCTGAGTA,0.212
8,GGGACGCA,-0.165
9,GTTTTGGA,0.197
10,GTGAGTAA,0.331
11,GGCATACA,-0.226
12,ACTCACTG,0.374
13,TAGTCGGA,0.288
14,GATCACTA,0.135
15,AATTAGTG,0.0657
16,ATGACTTG,0.435
17,GGTGAGCA,-0.00163
18,AGCCCGGG,-0.144
19,AGGGAGTG,-0.175
20,GAAAGTCC,-0.215
21,CGTAGTCC,0.262
22,CATTCACC,-0.166
23,CAGTCTCC,0.211
24,ATCCTGGG,-0.0196
25,GAAACTAC,0.00139

row,Sequence,PBM E-score
1,ATTCTCTG,0.0149
2,ATATACTC,0.103
3,ACATCGGA,0.0356
4,AGGAGTAA,0.177
5,CTTAGTTC,0.0883
6,GCCTAGGC,-0.179
7,GGCGAATA,-0.0639
8,GTTAGTCA,0.49
9,CCGCCTGC,0.00718
10,ATTACTAG,0.0126
11,TCAAGTCA,0.379
12,AGTCAACG,0.443
13,CGGTATAC,-0.119
14,GAGGACTC,0.387
15,CGTGACTC,0.481
16,GGACCATA,-0.109
17,AGACTCTA,0.267
18,AGAGACTG,0.0785
19,CAGGCGGC,0.0353
20,CGTCAAAG,0.0679
21,ACGGAGTG,-0.215
22,ACAGGGCA,-0.128
23,AGTCGTCC,0.364
24,ACTCAGAT,0.339
25,ATTTCATA,-0.0227

row,Sequence,PBM E-score
1,CCGTCCCG,-0.193
2,TGGTCACA,0.103
3,GACTCCGC,0.406
4,TACTAGGA,0.0896
5,AGATTTAA,0.2
6,AACTACAC,0.0443
7,AACGCTCA,-0.103
8,ACTTGACT,0.412
9,GATCACAC,0.178
10,GTCAGTCA,0.451
11,AGGTGACT,0.484
12,ATTTGTCG,-0.0532
13,AGATTGAT,0.0609
14,GTAATCAA,0.325
15,CTAGTCTC,0.278
16,GATCCGCC,-0.041
17,CACTAAGC,0.1
18,AAGTCATC,0.471
19,ATGATTAG,0.438
20,CTAATCAA,0.264
21,GTCACAGA,0.237
22,AACTGGCT,-0.28
23,GAGAGTCA,0.481
24,CCTCCCCC,-0.224
25,CATCATGC,0.0857

row,Sequence,PBM E-score
1,ATTCTCTA,0.0286
2,TACCGCCA,-0.125
3,CCAGAGGC,-0.335
4,GTTAGTTA,0.165
5,CAGGATAA,-0.208
6,TACTAGCA,0.0217
7,TATAGTAA,0.0693
8,ATACTAAT,0.174
9,CGTCATTC,-0.0565
10,CCATAGCC,-0.0772
11,GTGATTGA,0.401
12,AATCCTCG,-0.0311
13,ACATCTGG,-0.137
14,GGGTATAA,-0.108
15,AGTTCATG,0.215
16,ACGTGACT,0.468
17,ATGTCACG,-0.123
18,AGTGAAAT,0.143
19,ACTGACTA,0.447
20,CTGTGGAA,0.0224
21,TAGATGAA,0.00973
22,ACAGACTC,0.269
23,ATTGAATG,0.167
24,ATTAGTCG,0.41
25,CTGGAGAC,-0.0698

row,Sequence,PBM E-score
1,GACGACTC,0.442
2,GCGATCCA,-0.145
3,GAGTCACA,0.493
4,AAGACTGT,0.254
5,AGACTCCT,0.337
6,GACTACAA,0.402
7,AGACCCGG,-0.0102
8,AGTCAGTC,0.442
9,GACGAGTA,0.178
10,CCAGATCA,0.058
11,CCTCATTA,0.0877
12,GGGATTCA,0.147
13,GAATCAAA,0.268
14,AGTCGTAC,0.399
15,ACTAACAC,0.315
16,CAGGACTC,0.344
17,CGTGAGCC,0.0694
18,AGTCGTAT,0.379
19,ATGGCTCA,0.422
20,AAGTCGTA,0.328
21,GGAGTTAC,-0.0565
22,AGTCAAGC,0.358
23,GGGGAGAC,-0.0271
24,CAGACTCC,0.187
25,ATGAGCCC,-0.00355

row,Sequence,PBM E-score
1,ATCAATCC,-0.0246
2,CGTAGTCA,0.483
3,CTACTGAC,0.177
4,GAGATTAA,0.245
5,CGATCACC,-0.0685
6,AAAGTGAC,0.305
7,AATCGACT,0.258
8,GATAGGCC,-0.339
9,TAGAGTGA,0.171
10,AACGACTA,0.393
11,GGTCATAC,0.123
12,CCGGGTAA,-0.0414
13,TGACTCCA,0.479
14,ACCTGACT,0.44
15,GAGTCGCA,0.438
16,CTATGGAA,0.0704
17,CGTCAACA,-0.189
18,CCAGGATC,-0.0208
19,CGAGGGAA,-0.0997
20,CAGTCGCA,0.15
21,ATCGCCTG,-0.012
22,AACAGTCA,0.384
23,CAAGCGAC,-0.0326
24,GACTCCAC,0.37
25,TGGTCAAA,-0.0461

row,Sequence,PBM E-score
1,AGCGCGGG,0.00652
2,AACTACGC,0.0819
3,AACTCGAA,-0.0714
4,CTCTAGGA,0.0144
5,ACGGCGAG,0.0206
6,GAGACTCC,0.367
7,ACCACTTG,-0.0296
8,GATGTGGA,0.0614
9,ATTCACTC,0.0742
10,AATCTTAA,0.244
11,TATCATCA,0.0107
12,CGTCAGCC,-0.135
13,CCGTCGCG,-0.0591
14,AGTCAGCA,0.455
15,AATAGCTA,-0.0209
16,TGCCAGCA,-0.0413
17,CACGACAC,-0.043
18,CTTGAGTC,0.466
19,TGCGTAAA,0.026
20,ATCATGAG,0.34
